Source: PubChem BioAssay
Calls of active or inactive are those of the source. No rule for the calls is given here.

Test: P. aeruginosa biofilm formation inhibitors, primary screen, strain PAO1, LB-PBS medium, absorbance 600 nm (AID 1176); also: test concentration not given here
Details: P. aeruginosa PAO1 growth/biofilm, A600, 12 h; higher = more signal

Row | SMILES | z-score
1 | CCCC[C@H]1OB(O)C[C@H]2C1=C(COc1ccccc1)C[C@H]1C(=O)C=CC(=O)[C@H]12 | 0.531 (inactive)
2 | COCCOC(=O)N1C(=O)[C@@]2(c3ccccc31)[C@H](C(=O)N1CCN(c3ncccn3)CC1)[C@H]1C(=O)O[C@H](c3ccccc3)[C@H](c3ccccc3)N1[C@@H]2c1ccccc1OCCO | 3.3 (inactive)
3 | COC(=O)[C@@]1(Cc2ccccc2)[C@H]2c3cc(C(=O)N(C)C)n(CCO)c3C[C@H]2CN1C(=O)c1ccccc1 | 0.274 (inactive)
4 | [N-]=[N+]=Nc1ccccc1[C@@H]1OC(c2ccc(OCCCO)cc2)=N[C@]1(Cc1ccccc1)C(=O)NCCN1CCOCC1 | -0.441 (inactive)
5 | COc1cc(C(O)C2C=CC3C(=O)N(c4ccccc4)C(=O)C3N2Nc2ccccc2)cc(OC)c1OC (stereo unspecified) | 1.11 (inactive)
6 | C=CCC(OC(C)=O)[C@@H]1[C@@H](N(Cc2ccc(-c3ccccc3)cc2)C(=O)c2cccc3ccccc23)c2cc(OCCCO)ccc2N1C(=O)Cc1ccc(OC)cc1 (stereo partly specified) | -0.121 (inactive)
7 | Cc1ccc(N2C(=O)c3ccccc3[C@](C)(C(=O)NCCCN(C)C)[C@@H]2c2ccc(CO)cc2)nc1 | 0.084 (inactive)
8 | CCOC(=O)C[C@H]1[C@H](OC(=O)Cc2ccc3c(c2)OCO3)[C@@H](NC(=O)Cc2ccc(OC)cc2)c2cc(OCCCO)ccc2N1C(=O)Cc1ccc(OC)cc1 | 0.501 (inactive)
9 | O=C1N(CCS(=O)(=O)c2ccccc2)c2ccccc2C[C@]12N=C(c1ccc(OCCCO)cc1)O[C@@H]2c1ccccc1 | 0.575 (inactive)
10 | C=CCOC(=O)[C@@H]1[C@H]2C(=O)O[C@H](c3ccccc3)[C@H](c3ccccc3)N2[C@H](c2ccc(OCCOC(=O)[C@H]3C[C@H]4C(=O)N5CCC[C@H]5C(=O)N4[C@H]3c3cccc(OCCO)c3)cc2)[C@@]12C(=O)Nc1ccc(I)cc12 | 3.81 (inactive)
11 | COc1ccc([Si](C)(C)[C@H]2[C@H](CC(=O)N3Cc4ccccc4C[C@H]3CO)O[C@@]3(C(=O)N(c4ccccc4)c4ccccc43)[C@@H]2C)cc1 | 0.0943 (inactive)
12 | CCN(CC)c1ccc(N2CC=CC34O[C@@H]5C=CCCOC(=O)C5[C@H]3C(=O)N(C(C)CO)[C@@H]4C2=O)cc1 (stereo partly specified) | 0.398 (inactive)
13 | COCCOC(=O)N1C(=O)[C@@]2(c3cc(C#CC4(O)CCCCCC4)ccc31)[C@H](c1ccc(O)cc1)N1[C@H](c3ccccc3)[C@H](c3ccccc3)OC(=O)[C@H]1[C@@H]2C(=O)N1CCCCCCC1 | 1.19 (inactive)
14 | COC(=O)[C@@]1(Cc2ccc(F)cc2)[C@H]2c3cc(C(=O)N(C)C)n(C)c3C[C@H]2CN1C(=O)c1ccccc1 | 0.026 (inactive)
15 | O=C(NC1CC1)[C@@H]1c2ccccc2C(=O)N(Cc2cc(C(F)(F)F)cc(C(F)(F)F)c2)[C@H]1c1ccc(CO)cc1 | 1.12 (inactive)
16 | COc1ccc(C(O)C2C=CC3C(=O)NC(=O)C3N2Nc2ccc(Cl)cc2Cl)c2ccccc12 (stereo unspecified) | 1.28 (inactive)
17 | O=C(NCCN1CCOCC1)[C@@H]1c2ccccc2C(=O)N(Cc2ccccc2C(F)(F)F)[C@H]1c1ccc(CO)cc1 | -0.342 (inactive)
18 | CN(C)CCCCNC(=O)[C@H]1C[C@H]2C(=O)N3CCC[C@H]3C(=O)N2[C@H]1c1cccc(OCCO)c1 | 0.202 (inactive)
19 | COc1ccc(CCNC(=O)[C@@H]2c3ccccc3C(=O)N(Cc3ccccc3OC)[C@H]2c2ccc(CO)cc2)cc1 | 0.264 (inactive)
20 | CC(C)OC(=O)CC(=O)CC(O)c1cccc([N+](=O)[O-])c1 (stereo unspecified) | 1.1 (inactive)
21 | CCOC(=O)C[C@H]1[C@H](OC(=O)c2cc3ccccc3oc2=O)[C@@H](NC(=O)CC(C)C)c2cc(OCCCO)ccc2N1C(=O)Cc1ccc(OC)cc1 | -0.423 (inactive)
22 | CC1=C([C@H](O)CCc2ccccc2)[C@H](CO)n2c(=O)n(-c3ccccc3)c(=O)n2C1 | 0.589 (inactive)
23 | CC(C)(C)N1CC=CC23O[C@@H]4C=CCCOC(=O)C4[C@H]2C(=O)N(CCCCCCO)[C@@H]3C1=O (stereo partly specified) | -0.456 (inactive)
24 | CCCCCC1=C2CNC(CC(C)C)(C(=O)OC)C=C2C(C)C1=O (stereo unspecified) | 0.383 (inactive)
25 | O=C1C=C(c2ccccc2)C(=O)C2=C1CC([C@H]1Oc3ccccc3S(=O)(=O)N3CCC[C@@H]13)=CC2 | -0.0461 (inactive)
26 | O=C1C[C@@](C(=O)O)(c2ccc([N+](=O)[O-])cc2)[C@@H](c2ccc(CO)cc2)N1C1CCCCC1 | -0.0123 (inactive)
